Measurements from PMC7826789 (International Journal of Molecular Sciences, 2021).

Columns and labels:
Details in all cases: Compound Concentration (nM):1000
CDK3 = system: CDK3
CDK4-cyclinD1 = system: CDK4-cyclinD1
CDK4-cyclinD3 = system: CDK4-cyclinD3
CDK4 = system: CDK4
CDK5 = system: CDK5
CDK7 = system: CDK7
CDK8 = system: CDK8
CDK9 = system: CDK9
CDKL1 = system: CDKL1
CDKL2 = system: CDKL2
CDKL3 = system: CDKL3
CDKL5 = system: CDKL5
CHEK1 = system: CHEK1
CHEK2 = system: CHEK2
CIT = system: CIT
CLK1 = system: CLK1
CLK2 = system: CLK2
CLK3 = system: CLK3
CLK4 = system: CLK4
CSF1R-autoinhibited = system: CSF1R-autoinhibited
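Further: KINOMEscan scanMAX binding as percent activity remaining versus control; lower means stronger binding.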

SMILES	Percent Control (CDK3) [%]	Percent Control (CDK4-cyclinD1) [%]	Percent Control (CDK4-cyclinD3) [%]	Percent Control (CDK4) [%]	Percent Control (CDK5) [%]	Percent Control (CDK7) [%]	Percent Control (CDK8) [%]	Percent Control (CDK9) [%]	Percent Control (CDKL1) [%]	Percent Control (CDKL2) [%]	Percent Control (CDKL3) [%]	Percent Control (CDKL5) [%]	Percent Control (CHEK1) [%]	Percent Control (CHEK2) [%]	Percent Control (CIT) [%]	Percent Control (CLK1) [%]	Percent Control (CLK2) [%]	Percent Control (CLK3) [%]	Percent Control (CLK4) [%]	Percent Control (CSF1R-autoinhibited) [%]
COc1cc(/C=N/Nc2ncnc3[nH]ncc23)ccc1O [GW578748X]	100	79	100	92	84	70	83	100	52	100	97	100	7	51	83	19	29	85	50	56
Cl.O=C(Nc1ccc(Oc2ccc3[nH]c(NC(=O)c4ccccc4)nc3c2)cc1)Nc1cc(C(F)(F)F)ccc1F [GW709042A]	100	92	100	84	100	32	54	81	92	69	96	100	96	100	0	44	100	100	79	79
CC1=C(C(=O)Nc2ccc3[nH]ncc3c2)C(c2ccc(Cl)c(Cl)c2)CC(=O)N1 (centres unmarked) [GSK299115A]	100	74	100	80	100	83	47	100	96	80	95	97	95	100	100	75	67	78	52	74
COc1cc2ncnc(Nc3ccc4c(cnn4Cc4ccccc4)c3)c2cc1OC.Cl [GW282449A]	100	100	100	100	100	100	100	100	100	95	100	55	100	0	100	100	100	100	100	100
COc1ccc2c(-c3ccnc(Nc4cccc(OC(F)(F)F)c4)n3)cnn2n1 [GW810372X]	100	90	74	83	100	61	90	97	77	18	0	14	100	100	97	1.3	2.8	32	2.4	86
Nc1ncnc2occ(-c3ccc(NC(=O)Nc4cc(C(F)(F)F)ccc4F)cc3)c12 [GW770249X]	39	96	100	100	63	4.4	0	70	93	31	13	100	100	96	44	41	100	100	57	25
CCS(=O)(=O)c1ccc(OC)c(Nc2ncc(-c3cccc(OC)c3)o2)c1 [GW580509X]	100	93	93	99	100	84	100	100	98	98	100	59	100	100	100	6.9	3.9	71	15	43
NS(=O)(=O)c1ccc(N/N=C2\C(=O)Nc3ccc(C(=O)NCCc4c[nH]cn4)cc32)cc1 [GW300660X]	100	12	30	100	100	33	100	100	55	100	100	36	100	64	100	72	5.5	100	76	90
COc1cc2ncn(-c3cc(O[C@H](C)c4ccccc4Cl)c(C(N)=O)s3)c2cc1OC [GSK237701A]	100	81	100	86	100	76	48	100	94	86	76	100	100	100	100	81	90	77	68	70
C[C@@H](Oc1cc(-n2cnc3ccc(OC4CCN(C)CC4)cc32)sc1C(N)=O)c1ccccc1Cl [GSK579289A]	90	100	69	94	100	70	100	100	53	100	100	100	90	100	78	62	88	87	95	73
